This is an account of results in PubChem BioAssay AID624330 (Southern Research Specialized Biocontainment Screening …, 2012).

Usually inhibition stands for the change of the read-out against control, counted positive when it falls.

SMILES strings stand for the structures. The campaign covered roughly 340,000 compounds. About 2,100 (0.62%) were called active. Only a sample is shown. Potency and affinity values are given separately. A number with no mark means an inactive call.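 The calls were made as follows: active = first-screen hits whose inhibition reached a set limit at any dose in the follow-up dose series; inconclusive = inhibition above the set first-screen limit but never retested; inactive = the rest.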

Rac GTPase-activating protein 1 (Homo sapiens), sequence (Q9H0H5 whole entry, looked up): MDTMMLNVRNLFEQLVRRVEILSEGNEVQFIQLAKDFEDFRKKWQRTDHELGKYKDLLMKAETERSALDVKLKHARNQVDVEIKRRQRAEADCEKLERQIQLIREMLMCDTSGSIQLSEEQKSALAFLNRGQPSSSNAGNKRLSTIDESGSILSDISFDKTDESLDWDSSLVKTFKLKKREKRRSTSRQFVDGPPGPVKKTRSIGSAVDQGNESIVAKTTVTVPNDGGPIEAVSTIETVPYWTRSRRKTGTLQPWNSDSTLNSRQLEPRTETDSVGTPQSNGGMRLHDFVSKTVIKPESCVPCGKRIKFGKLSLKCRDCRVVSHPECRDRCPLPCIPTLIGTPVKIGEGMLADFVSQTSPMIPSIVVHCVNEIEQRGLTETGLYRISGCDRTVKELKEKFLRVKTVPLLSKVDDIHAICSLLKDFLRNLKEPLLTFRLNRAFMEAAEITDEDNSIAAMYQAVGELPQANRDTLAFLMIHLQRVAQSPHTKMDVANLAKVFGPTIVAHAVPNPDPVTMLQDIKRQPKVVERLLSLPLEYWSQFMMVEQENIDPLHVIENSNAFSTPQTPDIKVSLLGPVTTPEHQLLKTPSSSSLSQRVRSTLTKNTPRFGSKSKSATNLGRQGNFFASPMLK

This assay has as its target Rac GTPase-activating protein 1 (Homo sapiens) (UniProt Q9H0H5). Put plainly: MgcRacGAP GTPase-activating activity inhibitors, confirmation, biochemical, ADP Hunter fluorescence, primary and confirmatory (AID 624330).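 Also: fluorescence reports GDP produced by GAP-driven GTP hydrolysis.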 To be noted: MgcRacGAP-stimulated Rac1 GTP hydrolysis, at 30 µM, stronger effect = higher value, GST-tagged Rac1 F28L mutant substrate.
In the case of `O=C(O)CSc1nnc(CNc2cccc(C(F)(F)F)c2)n1Cc1ccco1`, the inhibition was 10.8%.

`COC(=O)CCC(=O)NNC(=O)CCC(=O)Nc1cccc(Cl)c1C`: the inhibition is 8.78%.

With `COc1ccc(OC)c(-c2csc(NC(=O)CSc3ccc(Br)cc3)n2)c1`, the inhibition was 5.11%.

Turning to `CCn1c(=O)n(CC)c2cc(N3CCCC3)c(NC(=O)c3ccc(F)cc3)cc21`, the inhibition was 17%.

As to `CCn1c(=O)n(CC)c2cc(N3CCCC3)c(NC(=O)c3cccc(C)c3)cc21`, the inhibition is 11.6%.

As for `CCn1c(=O)n(CC)c2cc(N3CCCC3)c(NC(=O)c3cccc(OC)c3)cc21`, the inhibition was 8.3%.

Turning to `COc1cccc(C(=O)Nc2cc3c(cc2N2CCOCC2)n(C)c(=O)n3C)c1`, the inhibition was -34.3%.

For `O=C(NCC(c1ccco1)N1CCCCC1)c1cccnc1` (stereo not given), the inhibition is 0.38%.

As to `C/C(N)=C(/C#N)C(=O)CSc1nc2ccccc2n1CC(C)C`, the inhibition was 8.8%.

As to `NC(=S)N=Nc1c(O)n(CC(=O)Nc2ccccc2)c2ccccc12`, the inhibition was -6.62%.

For `COc1ccc(C(=O)Nc2c(N)nc(SCC(=O)N3CCC(C)CC3)[nH]c2=O)cc1`, the inhibition was 6.29%.

For `N#Cc1ccsc1NC(=O)C1=COCCO1`, the inhibition is 10.4%.

Turning to `CN(C)c1ccc(CNCC2CCCO2)cc1` (stereo not given), the inhibition was -6.93%.

As for `CN(C)c1ccc(C(=O)NCC2CCCO2)cc1` (stereo not given), the inhibition is -9.43%.

Consider `CN(CC(=O)Nc1cccc(S(=O)(=O)N2CCOCC2)c1)CC(=O)Nc1ccc(Cl)c(C(F)(F)F)c1`, for which the inhibition is 6.95%.

Turning to `C/C(=N\O)C(C)(C)Nc1ccc(Cl)cc1`, the inhibition is 11.3%.

For `CC(C)C(CO)NC(=O)CC(=O)NC(CO)C(C)C` (stereo not given), the inhibition was 5.27%.

In the case of `CN(C)c1ccc(C=NN2CCCCCC2)cc1`, the inhibition is -2.87%.

Consider `CC1CCCC(C)N1/N=C/c1ccc(N(C)C)cc1` (stereo not given), for which the inhibition is 9.58%.

With `Cc1ccc(C(=O)N2CCN(c3ccc(N4CCOCC4)nn3)CC2)cc1C`, the inhibition is 5.24%.

Turning to `CCOC(=O)c1c(NC(N)=O)sc(C)c1C`, the inhibition is 1.42%.

Regarding `CCOC(=O)Nc1sc(C)c(C)c1C(=O)OCC`, the inhibition is -8.16%.

As for `O=c1[nH]c2ccccc2n2c(-c3ccncc3)nnc12`, the inhibition was 6.75%.

Regarding `O=c1[nH]c2ccccc2n2c(C(F)(F)F)nnc12`, the inhibition was 5.97%.

Take `CC(=O)c1ccc(NC(=O)c2ccc3nc(C)sc3c2)cc1`: the inhibition was 5.73%.

`COC(=O)c1ccc(NC(=O)c2ccc3nc(C)sc3c2)cc1`: the inhibition is -0.39%.

For `COC(=O)c1ccc(NC(=O)c2ccc3nsnc3c2)cc1`, the inhibition was 2.71%.

Take `O=C(Nc1ccc(Cl)cc1)c1ccc2nsnc2c1`: the inhibition is -0.42%.

`O=C(/C=C/c1ccc(Cl)c(Cl)c1)NCCCn1ccnc1`: the inhibition was 7.08%.

Take `CN1c2ccc(Cl)cc2C(=O)NC1c1ccc([N+](=O)[O-])s1` (stereo not given): the inhibition was 11.4%.

On to `Cc1cccn2c(=O)c(C=NCc3ccccc3)c(NCCO)nc12`, for which the inhibition was 7.69%.

For `C#CCOCCOCCOCCNc1nc(N2CCOCC2)nc(N2CCN(C(=O)[C@H](Cc3cc4ccccc4[nH]3)n3cc([C@@H](N)C(C)CC)nn3)CC2)n1` (stereo not given in full), the inhibition was 13.4%.

Turning to `C#CCOCCOCCOCCNc1nc(N2CCN(C(=O)[C@H](CCCCN)n3cc(C(N)CC(C)C)nn3)CC2)nc(N2CCN(C(=O)[C@H](CCC(=O)O)n3cc(C(N)[C@H](C)CC)nn3)CC2)n1` (stereo not given in full), the inhibition is 13.4%.

For the compound `C#CCOCCOCCOCCNc1nc(N2CCOCC2)nc(N2CCN(C(=O)[C@H](CCCCN)n3cc([C@@H](N)CC(C)C)nn3)CC2)n1`, the inhibition is 11.6%.

For the compound `C#CCOCCOCCOCCNc1nc(N2CCN(C(=O)[C@H]([C@@H](C)CC)n3cc([C@@H](N)CC(C)C)nn3)CC2)nc(N2CCN(C(=O)[C@H](CCCCN)n3cc([C@@H](N)C(C)CC)nn3)CC2)n1` (stereo not given in full), the inhibition was 19.8%.

Consider `C#CCOCCOCCOCCNc1nc(N2CCN(C(=O)[C@H](CCCCN)n3cc([C@@H](N)CO)nn3)CC2)nc(N2CCN(C(=O)[C@H](CCCCN)n3cc([C@@H](N)CC(C)C)nn3)CC2)n1`, for which the inhibition is 19.8%.

For `C#CCOCCOCCOCCNc1nc(N2CCN(C(=O)C(Cc3cc4ccccc4[nH]3)n3cc(C(N)C(C)CC)nn3)CC2)nc(N2CCN(C(=O)C(Cc3cc4ccccc4[nH]3)n3cc(C(N)C(C)CC)nn3)CC2)n1` (stereo not given), the inhibition was 4.22%.

As to `CC(OC(=O)c1cc(=O)[nH]c2ccccc12)C(=O)N1C(C)CCCC1C` (stereo not given), the inhibition was 3.29%.

Take `COc1ccccc1Nc1nnc(SCc2cc(=O)n3cc(C)ccc3n2)s1`: the inhibition was 10.9%.

Take `Cc1cc(C)n2nc(SCc3nc4ccccc4[nH]3)nc2n1`: the inhibition is 3.82%.

Take `C/C=C\C=C/C(=O)Nc1cccc(C2=NOC3(C2)C[C@@H](C(N)=O)N(C(=O)COc2ccc(Cl)cc2)C3)c1` (stereo not given in full): the inhibition is 7.01%.

In the case of `O=C(c1sc2ccccc2c1Cl)N1CCN(c2ncccn2)CC1`, the inhibition was 5.52%.

For `Cc1nc(Nc2nc(CSc3ccc(Cl)cc3)cc(=O)[nH]2)nc2ccccc12`, the inhibition is 4.96%.

In the case of `O=C(COC(=O)C1CC(=O)N(c2ccccc2)C1)c1ccccc1` (stereo not given), the inhibition was 4.11%.

As for `O=C(CCCN1C(=O)/C(=C/c2ccccc2Cl)SC1=S)NCCCN1CCOCC1`, the inhibition is 12.8%.

On to `O=C1C(=Cc2ccccc2O)SC(=S)N1CCCN1CCOCC1`, for which the inhibition is 14.5%.

For the compound `CCN(CC)C(=S)Nc1ccc2nc3n(c(=O)c2c1)CCCCC3`, the inhibition is 3.47%.

Turning to `O=C(Nc1ccccn1)c1cc2ccccc2cc1O`, the inhibition is 6.04%.

With `O=C(O)c1ccccc1C(=O)Nc1ccccn1`, the inhibition was 3.57%.

As to `OCCSc1c(F)c(SCCO)c(SCCO)c(F)c1SCCO`, the inhibition was -1.8%.

On to `Cn1c(=O)[nH]c(=O)c2c1nc(NCCc1ccccc1)n2CC(O)COc1ccccc1` (stereo not given), for which the inhibition was 4.54%.

Regarding `CCOC(=O)C1(CCOC)CCN(C/C=C/c2ccccc2OC)CC1`, the inhibition is 5.1%.

As to `COc1cccc(/C=N/NC(=O)CNC(=O)c2cccnc2)c1O`, the inhibition is 5.08%.

Take `COc1cccc(/C=N/NC(=O)CNC(=O)c2cccs2)c1O`: the inhibition was 9.63%.

As to `COc1ccc(Br)cc1/C=N/NC(=O)CNC(=O)c1cccnc1`, the inhibition is -12.5%.

Turning to `O=C(CNC(=O)c1ccco1)N/N=C/c1cc(Br)ccc1O`, the inhibition was 5.36%.

As for `O=C(CNC(=O)c1ccncc1)N/N=C/c1cc(Br)ccc1O`, the inhibition was 3.51%.

As to `O=C(N/N=C/c1ccc(O)cc1O)c1ccncc1`, the inhibition is 31.7%.

Take `O=C(CNC(=O)c1cccs1)N/N=C/c1ccccc1[N+](=O)[O-]`: the inhibition is 3.27%.

Turning to `O=C(CNC(=O)c1ccco1)N/N=C/c1ccccc1[N+](=O)[O-]`, the inhibition was 16.6%.
